The list is not random: actives were taken first. Their share in the collection is about 4.1%.
NALP1 yeast inh – NALP1 inflammasome inhibitors in reconstituted yeast, colorimetric, S. cerevisiae, triplicate retest; S. cerevisiae NALP1/ASC/caspase-1 growth, X-gal OD620, 72 h; hit rate 0.61% among 280,000; AID 2071, 2009; inhibition, % at 10 µM; in the data active means inhibition mostly above about 24%, no sharp cut-off; inactive means mostly below about 32%
PfHsp90 set2 – growth inhibition of PfHsp90-expressing yeast, primary screen, antimalarial PfHsp90 inhibitor project, S. cerevisiae, BacTiter-Glo luminescence, single point, set 2. inhibition, % at 9.4 µM. BacTiter-Glo ATP, 48 h; yeast lacking PDR1 and PDR3 efflux regulators. hit rate 0.32% among 310,000. AID 504621, 2011;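 active means every replicate shows inhibition above about 80%, whatever the replicate mean, limit read from the data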
tim10-1 inh – growth inhibitors of tim10-1 mutant yeast, primary screen, luminescence, uHTS. S. cerevisiae tim10-1 ts strain growth, BacTiter-Glo, 24 h. inhibition, % at 20 µM. hit rate 2.2% among 330,000;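 active means inhibition of at least 40%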;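 further: mutant grown at 25 °C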
NLRP3 yeast inh – NALP3 inflammasome inhibitors in reconstituted yeast, primary screen, luminescence, uHTS; Yeast reconstituted NLRP3/ASC/caspase-1, beta-gal luminescence, 24 h; inhibition, % at 10 µM; hit rate 0.39% among 330,000; AID 2825, 2010;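 active means inhibition of 50% or more; inactive means inhibition below 50%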
TIM10 inh – growth inhibitors of isogenic TIM10 control yeast, primary screen, counter-screen for tim10-1 yeast inhibitor project, luminescence, uHTS; S. cerevisiae TIM10 strain growth, BacTiter-Glo luminescence, 24 h; inhibition, % at 10 µM; hit rate 1.4% among 330,000;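 active means inhibition of 40% or more at the single tested concentration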;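 further: wild-type TIM10 isogenic control strain grown at permissive 25 °C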
tim23-1 inh – growth inhibitors of tim23-1 mutant yeast, primary screen, luminescence, uHTS | S. cerevisiae tim23-1 growth, BacTiter-Glo luminescence, 24 h | AID 463212, 2010 | hit rate 1.3% among 330,000 | inhibition, % at 20 µM;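 active means growth inhibition of the mutant yeast at or above 50%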;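 further: temperature-sensitive mutant grown at 25 °C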
tim10-1 conf – growth inhibitors of tim10-1 mutant yeast, confirmation, single concentration, luminescence, S. cerevisiae; AID 463213, 2010; S. cerevisiae tim10-1 ts strain growth, BacTiter-Glo, 24 h; hit rate 56% among 7,400; inhibition, % at 20 µM; shares compounds with tim10-1 inh;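 active means inhibition of yeast growth at or above a set limit in either of two repeat tests at 20 µM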;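 further: tim10-1 mutant grown at permissive 25 °C to find synthetic lethal compounds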
Of the large screens only hits and unclear results are named; the others gave an inactive call (follow-up assays come after a bar, where shown).

CCOC(=O)c1csc(N/N=C2\CCCc3ccccc32)n1	tim10-1 inh 48 | tim10-1 conf inactive
Cc1c(C)n(Cc2ccccc2)c2ccc(C(=O)OCCN(C)C)cc12	tim10-1 inh 41 | tim10-1 conf 43
CC(=O)N(\C=C/C=C/C=C1\Sc2ccccc2C1=O)c1ccccc1	tim10-1 inh 41 | tim10-1 conf 46
Cc1ccccc1NC(=O)c1cc(N)ccc1N1CCCCC1	tim10-1 inh 41.3 (no result: PfHsp90 set2) | tim10-1 conf 31.8
Cc1cccc(N2CCN(CC(=O)Nc3ccc(S(=O)(=O)N4CCOCC4)cc3)CC2)c1C	tim10-1 inh 41 | tim10-1 conf inactive
COc1ccc(-c2c(NC(=O)CC(C)C)n(C)c3ccccc3c2=O)cc1OC	none
CCC(C)c1ccc(NC(=S)Nc2ccc(OC)c(OC)c2)cc1 (centres undefined)	tim10-1 inh 44 | tim10-1 conf 32
Cc1ccccc1S(=O)(=O)c1c(C)cc(C)n(CC(C)C)c1=O	tim10-1 inh 48 | tim10-1 conf inactive
O=C(CSc1nnc(NC(=O)c2ccccc2)s1)NC1CCCC1	none
O=C(NC(=S)NCCN1CCOCC1)c1ccc(Cl)cc1Cl	none
C/C(N)=C(/C#N)C(=O)CSc1nc2ccccc2c(=O)n1Cc1ccc(F)cc1	none
COc1ccc(Nc2c(-c3ccc(C)cc3)nc3cnccn23)cc1	none
CN1CCN(S(=O)(=O)c2ccc3c(c2)NC(=O)CS3)CC1	none
CC(=O)Cn1c(CN2CCN(C(=O)c3ccco3)CC2)nc2c1c(=O)n(C)c(=O)n2C	none
COC(=O)C1=C(C)N(c2cccc(C(C)=O)c2)C(=O)C1	none (no result: NALP1 yeast inh, PfHsp90 set2)
O=C(Nc1ncc2c(n1)CC(c1cccc(Cl)c1)CC2=O)c1ccco1 (centres undefined)	tim10-1 inh 41 | tim10-1 conf 32
OCc1ccc(-c2nn(Cc3ccccc3)c3ccccc23)o1	tim10-1 inh 40 (no result: NALP1 yeast inh) | tim10-1 conf 30
COCc1c(C(=O)N(C)Cc2ccccc2N2CCCC2)oc2ccccc12	none (no result: NALP1 yeast inh)
COc1ccc(-c2cc(-c3cc(F)ccc3O)[nH]n2)cc1OC	none (no result: PfHsp90 set2) | tim10-1 conf inactive
COc1ccc(/C=C(\C#N)C(=O)N=CN(C)C)cc1	none
CC12C(=O)N(c3cccc(OC(=O)c4ccco4)c3)C(=O)C1C1c3ccccc3C2c2ccccc21 (centres undefined)	tim10-1 inh 42 (no result: PfHsp90 set2) | tim10-1 conf inactive
Cc1c(C)c2c(OCC(=O)N[C@@H](CC(C)C)C(=O)O)cc3c(c2oc1=O)CCC(C)(C)O3	none
CCCN1C(=O)c2ccc(C(=O)NCc3ccco3)cc2C1=O	none
CCn1c(SCc2cccc(C)c2)nnc1-c1ccc(C)cc1	tim10-1 inh 47 (no result: PfHsp90 set2) | tim10-1 conf 30
CNC(=O)c1ccsc1NC(=O)c1ccc(Cl)s1	tim10-1 inh 44 | tim10-1 conf 32
CC(=O)c1cccc(OCC(=O)Nc2ccccc2N2CCOCC2)c1	none (no result: NALP1 yeast inh)
Oc1ccc(-c2nccc(-c3ccc(Cl)cc3Cl)n2)cc1	tim10-1 inh 42 | tim10-1 conf 34
Cc1ccc2nc(C)c(C(=O)N/N=C/c3cccc([N+](=O)[O-])c3)cc2c1	tim10-1 inh 47 | tim10-1 conf 45
CN1CCC(Oc2ccccc2Sc2ccc(C(F)(F)F)cc2)CC1	none
c1ccc(C2Nc3cccc4cccc(c34)N2)cc1	none
CCOCCn1c(SC(C)C(C)=O)nc2c1c(=O)[nH]c(=O)n2C (centres undefined)	none
CC(=O)N1CCN(S(=O)(=O)c2cccc(C(=O)NCCc3ccc(Cl)cc3)c2)CC1	none (no result: NALP1 yeast inh)

From PubChem BioAssay
